According to PubChem BioAssay AID651625 (National Center for Advancing Translational Sciences (NCATS), 2012):
Activity calls are given as the source filed them.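 Rule for the calls: active = inhibition of at least 60% at a 114 µM dose; inconclusive = inhibition from 30% up to under 60% at that dose; inactive = inhibition under 30% at 114 µM.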

target: Ubiquitin carboxyl-terminal hydrolase 5 (Homo sapiens) (UniProt P45974); assay: Inhibitors of USP1/UAF1: SAR in USP5 diubiquitin SDS-PAGE gel assay; conditions: USP5 K63 diubiquitin cleavage, 1 h; series mostly up to 114 µM
Text: Deubiquitinating enzymes (DUBs) are a class of enzymes that can cleave isopeptide bond formed between the C-terminal carboxylate of ubiquitin and a lysine side-chain amino group on the target protein. Among them, ubiquitin specific proteases (USPs) constitute the largest DUB family. Human USPs are emerging as promising targets for pharmacological intervention because of their connection to a number of human diseases, including prostate, colon and breast cancer (1, 2), pediatric acute lymphoblastic leukemia (3), and familial cylindromatosis (4). The advantage of inhibiting USPs lies in the potential specificity of therapeutic intervention that can lead to better efficacy and reduce nonspecific side effects. In a collaboration between the University of Delaware and the NIH Chemical Genomics Center, a high-throughput screen assay was developed to screen for USP1/UAF1 inhibitors (5). This assay is a selectivity assay that tested for activity in a USP5 diubiquitin SDS-PAGE gel assay and inactivity is the desired outcome for this assay. […]
The inhibition assay contains 5 nM USP5, 2 microM K63 linked diubiquitin, and inhibitors at varied concentrations (0.08 microM - 114 microM). […] The intensity of the individual diubiquitin and monoubiquitin band was quantified using Quantity One 4.3.1 (Biorad, Hercules, CA). The percentage of the conversion was determined and used to calculate the reaction rate. […]

Ubiquitin carboxyl-terminal hydrolase 5 (Homo sapiens), sequence (P45974 whole entry, looked up): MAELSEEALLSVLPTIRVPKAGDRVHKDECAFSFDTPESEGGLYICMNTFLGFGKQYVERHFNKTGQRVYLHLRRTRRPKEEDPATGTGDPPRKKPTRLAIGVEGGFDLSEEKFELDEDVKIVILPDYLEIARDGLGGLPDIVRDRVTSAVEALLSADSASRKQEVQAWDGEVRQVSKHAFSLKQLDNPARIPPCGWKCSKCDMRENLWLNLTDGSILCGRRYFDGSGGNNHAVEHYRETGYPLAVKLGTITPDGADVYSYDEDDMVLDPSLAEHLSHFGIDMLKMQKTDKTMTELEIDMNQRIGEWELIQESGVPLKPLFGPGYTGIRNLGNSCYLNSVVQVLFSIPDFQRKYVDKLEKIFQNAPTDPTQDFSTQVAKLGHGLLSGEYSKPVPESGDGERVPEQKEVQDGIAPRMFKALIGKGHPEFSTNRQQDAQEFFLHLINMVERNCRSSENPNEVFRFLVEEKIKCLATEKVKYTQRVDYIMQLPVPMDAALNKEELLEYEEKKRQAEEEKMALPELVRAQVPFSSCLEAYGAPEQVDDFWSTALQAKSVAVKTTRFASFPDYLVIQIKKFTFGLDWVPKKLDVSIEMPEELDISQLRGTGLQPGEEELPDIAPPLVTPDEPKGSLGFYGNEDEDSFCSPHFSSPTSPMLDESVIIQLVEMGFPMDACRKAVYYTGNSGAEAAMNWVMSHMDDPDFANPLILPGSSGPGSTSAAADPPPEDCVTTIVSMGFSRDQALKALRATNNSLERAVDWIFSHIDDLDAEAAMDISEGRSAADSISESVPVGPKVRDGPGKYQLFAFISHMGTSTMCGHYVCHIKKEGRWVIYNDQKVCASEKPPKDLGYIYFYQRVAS

| Compound | outcome |
| --- | --- |
| Cc1cnc(-c2ccccc2C(C)C)nc1NCc1ccc(-n2ccnn2)cc1 | inactive |
